In all, about 68,000 sequences were measured (“fluorescence intensity (a.u.)”: median about 9,100, highest 2% from about 16,000 on). The full list was thinned out, with the highest values kept by preference.
Biological target: OsWRKY34 (Oryza sativa, UniProt Q0JBA9 1-250)
Test: protein-binding microarray (RPBM); PBS, 2% BSA, 51.3 ng/ul salmon testes DNA, 50 uM zinc acetate, 200 nM TF, 25 C, 1 h; high values mean tight binding
Conditions: protein: recombinant; tags: N-terminal polyhistidine and DsRed monomer fusion (pET32a); label: CyDye5-dUTP incorporated in the synthesized complementary strand; 3' TTTTT single-stranded linker to array surface; dsDNA, one strand shown
In short: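 Transcription factors were made in E. coli BL21-CodonPlus as N-terminal fusions to a polyhistidine tag and DsRed, then purified on Ni–NTA. After primer extension with Cy5-dUTP and blocking with 2% BSA, a custom Agilent array was exposed for 1 h at 25 °C to 200 nM protein in PBS, 2% BSA, salmon testes DNA and 50 µM zinc acetate. Washed arrays were scanned on an Axon 4000B, and the binding signal is per-feature fluorescence intensity in arbitrary units.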

Sequence of OsWRKY34 (Q0JBA9 entry or part of it): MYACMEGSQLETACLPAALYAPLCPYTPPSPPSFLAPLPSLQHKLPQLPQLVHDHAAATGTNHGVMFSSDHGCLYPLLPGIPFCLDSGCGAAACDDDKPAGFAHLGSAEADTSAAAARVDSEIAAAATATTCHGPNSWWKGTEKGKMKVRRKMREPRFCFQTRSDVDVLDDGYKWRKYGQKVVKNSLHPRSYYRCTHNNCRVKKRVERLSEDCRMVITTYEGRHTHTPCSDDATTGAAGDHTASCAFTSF

Sequence | binding signal
TACTACCTCCGTTTTTAATAGATGACGCCGTTGACTTTTTCGGAGTCACCTAGTGCAG | 23700 fluorescence intensity (a.u.)
CAGTTCTTCGTTCTTGTCTTTACTCTCATGATTTTCTCTTCGGAGTCACCTAGTGCAG | 10900 fluorescence intensity (a.u.)
GTAACCCTAATTTCAGAAACTAAACACAGTCACGTAAGAACGGAGTCACCTAGTGCAG | 65500 fluorescence intensity (a.u.)
ATTAGTTTTTTTTTCTATATTTAATACTCCATGCATATGTCGGAGTCACCTAGTGCAG | 9200 fluorescence intensity (a.u.)
GATGGCTTCGATTTGCTGTGTTACTTCTTTTTTCTAGTTTCGGAGTCACCTAGTGCAG | 16900 fluorescence intensity (a.u.)
ACCCAATCTCAATTTGCCCTGTTGCCAACCCTAGTGATGACGGAGTCACCTAGTGCAG | 8520 fluorescence intensity (a.u.)
GCACACATACACATACTGACAATGATGAGTTGATGACACACGGAGTCACCTAGTGCAG | 8500 fluorescence intensity (a.u.)
AATTAACATCACCAATCAGCAATCACCAACCTTGTCATCTCGGAGTCACCTAGTGCAG | 8970 fluorescence intensity (a.u.)
CCTTTTTAGTCGGACTTCTTTTTCTTTTTTACCGACTTTGCGGAGTCACCTAGTGCAG | 10300 fluorescence intensity (a.u.)
CCATTAAAGCCAAGCCACTGTCCTTGTCCATCTTTGTCCACGGAGTCACCTAGTGCAG | 8190 fluorescence intensity (a.u.)
GGAGGGCGGTGGCGAGGGCGGCGGTGGCGCGGATGCTGGACGGAGTCACCTAGTGCAG | 8960 fluorescence intensity (a.u.)
TAGCACTAAAACGAGAGGCCTTTTGATTTAGATTTTGCCACGGAGTCACCTAGTGCAG | 21900 fluorescence intensity (a.u.)
CAGTGGAGGGTTGGATCGGTGTGTAGGGGCTTAAGTGCAACGGAGTCACCTAGTGCAG | 9610 fluorescence intensity (a.u.)
CGCTGCGCTGCCGGTCCATTTCTAGAAGCCCTCGCGCTCCCGGAGTCACCTAGTGCAG | 9130 fluorescence intensity (a.u.)
GTATCGCCAAGGAGGAGAGGGGAGAGGGGTGGAAGAGGAACGGAGTCACCTAGTGCAG | 11900 fluorescence intensity (a.u.)
TATAGATTTTCGTCTCCAACGCTTGACCGTCCGTTTTATTCGGAGTCACCTAGTGCAG | 12800 fluorescence intensity (a.u.)
AATTTTCTTAAAATTTGAGGTTTAGTTTGACTTTCTTTTTCGGAGTCACCTAGTGCAG | 9400 fluorescence intensity (a.u.)
CAAACAGAGCACACCTTTTTCCAGGACATTTGTCAATATTCGGAGTCACCTAGTGCAG | 9180 fluorescence intensity (a.u.)
TTATACCACCGGATGCTGACACCATTCATCCGCTCTTCCTCGGAGTCACCTAGTGCAG | 10700 fluorescence intensity (a.u.)
AAGACATGTGAATTTTGGTGGGATGTGGATGGGGAATTGACGGAGTCACCTAGTGCAG | 9840 fluorescence intensity (a.u.)
TCACATCTCATTTTATGTTGGTTTTTTATGGGACGGGAGGCGGAGTCACCTAGTGCAG | 10200 fluorescence intensity (a.u.)

Sequence | binding signal
ATTATCCTCTTGTTTTTCAACTGGAATGAACCACCAACAACGGAGTCACCTAGTGCAG | 9790 fluorescence intensity (a.u.)
CCCGTCGATCCACCGCGGGGACAAGCTCTAGATCTCTCTCCGGAGTCACCTAGTGCAG | 8440 fluorescence intensity (a.u.)
GTTAACTTTTTAGCACATGTTTGACCGTTCGTCTTATTCACGGAGTCACCTAGTGCAG | 12600 fluorescence intensity (a.u.)
ATACTTCCTTTCTGTTTCCAGTGTCTCTCTTCATGCACTCCGGAGTCACCTAGTGCAG | 10700 fluorescence intensity (a.u.)
TGGAGCTGGTTTTTGGGTGGTGTTTTCTCTGTGATCGTGGCGGAGTCACCTAGTGCAG | 9760 fluorescence intensity (a.u.)
ATGGTCAAACATGTGCTAAAAAGTCAACGGTGTCAAACATCGGAGTCACCTAGTGCAG | 17700 fluorescence intensity (a.u.)
ATTTTGGTCAAATTTAAACTAATCTAAGTTTGACTAATTTCGGAGTCACCTAGTGCAG | 8610 fluorescence intensity (a.u.)
CAAATTACTACTACCTCCGTCCCAAAATAATTGCATTTCTCGGAGTCACCTAGTGCAG | 8950 fluorescence intensity (a.u.)
AGGAAAACACTTAGATGGGCCGGATTACTTATCGAAATTTCGGAGTCACCTAGTGCAG | 8360 fluorescence intensity (a.u.)
TTTCTTGGTTCCTGTGTCTAAGCCAGCTGTAAACTTACAACGGAGTCACCTAGTGCAG | 8450 fluorescence intensity (a.u.)
CCTGCCATGTCATGTTTGTACCTAGATACCAGGTATGACGCGGAGTCACCTAGTGCAG | 8960 fluorescence intensity (a.u.)
TTGATCCTTTTTCGCCGCTCACGCCGAGCTGCCCCGACAACGGAGTCACCTAGTGCAG | 8340 fluorescence intensity (a.u.)
CAGCGGAGAGCGGCGGCGGCGAGTAGGATGGGGTTTGATTCGGAGTCACCTAGTGCAG | 8380 fluorescence intensity (a.u.)
CGCCGTTGACTTTTTCTCATATGTTTGACCATTCATCTTACGGAGTCACCTAGTGCAG | 38900 fluorescence intensity (a.u.)
GTTCTTCGTTAATACGGTGCTTTCATTATTTTGTTTTCCCCGGAGTCACCTAGTGCAG | 16600 fluorescence intensity (a.u.)
CATTTATCTATTTATCTATCTATATATATTATATTATATTCGGAGTCACCTAGTGCAG | 8560 fluorescence intensity (a.u.)
GGTTGGTGGTGGAGGTGGTCAAGGCGGTGGTTTTGGAGCCCGGAGTCACCTAGTGCAG | 16400 fluorescence intensity (a.u.)
TTCTTATTCTGTCGGTTGTGTGGTGGCAGGGCAGTTAATTCGGAGTCACCTAGTGCAG | 8630 fluorescence intensity (a.u.)
AGGGTAAGAGGAGGAGGAGGAGGGGTAGGCGAGGGAGATGCGGAGTCACCTAGTGCAG | 8490 fluorescence intensity (a.u.)
GGCGGCGGCGGCGGCGGTGGTGGTGAGGAGGAGGAGGAGGCGGAGTCACCTAGTGCAG | 10700 fluorescence intensity (a.u.)
GGGGAGGCGGGTGGGGTTGAGGAGGTCGGTGGCCTCGGCGCGGAGTCACCTAGTGCAG | 12300 fluorescence intensity (a.u.)

Source: article PMC7819943, “Rice protein-binding microarrays: a tool to detect cis-acting elements near promoter regions in rice”
